Experimental data published in PubChem BioAssay (NCI).
“And” between values parts separate entries of the source, which are not always exact repeats. Equal values may be shown once. About 79,000 compounds went through this panel and 15% of them were active in at least one assay; those are over-represented in the sample as a whole. No stated cut-off is given here; in the data, active means growth inhibition above about 70%; inactive means the rest.

What was measured:
[1] = NCI Yeast Anticancer Drug Screen. Data for the rad50 strain (AID 155);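 further: 0% = growth of vehicle-only cultures of the same strain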; settings: S. cerevisiae rad50 strain growth inhibition, active compounds read high; at 50.0 µM unless noted
Outline: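 Compounds were tested on a yeast strain with an engineered DNA damage repair alteration; the reported value is growth inhibition normalised to vehicle treatment.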

[2] = NCI Yeast Anticancer Drug Screen. Data for the mec2-1 strain (AID 157); settings: S. cerevisiae mec2-1 strain, active compounds read high; at 50.0 µM unless noted
Outline: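 Mutant yeast (mec2-1) grown with compound; growth inhibition relative to vehicle control reported.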

[3] = NCI Yeast Anticancer Drug Screen. Data for the sgs1 mgt1 strain (AID 161);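 further: 0% = growth of cultures given vehicle only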; settings: S. cerevisiae sgs1 mgt1 strain, active compounds read high; at 50.0 µM unless noted
Outline: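 Yeast cells carrying a defined DNA-repair defect were exposed to test compounds. Growth inhibition was measured relative to vehicle-treated controls.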

[4] = NCI Yeast Anticancer Drug Screen. Data for the cln2 rad14 strain (AID 165);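 further: 0% = growth equal to vehicle treated cultures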; settings: S. cerevisiae cln2 rad14 strain, active compounds read high; at 50.0 µM unless noted
Outline: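 Readout is yeast growth inhibition versus vehicle-treated controls, using a strain with cln2 and rad14 alterations exposed to compound.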

[5] = NCI Yeast Anticancer Drug Screen. Data for the bub3 strain (AID 167); settings: S. cerevisiae bub3 mutant strain, active compounds read high; at 50.0 µM unless noted
Outline: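 Growth of a checkpoint-deficient yeast mutant is measured after compound exposure. Values represent inhibition relative to vehicle.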

[6] = NCI Yeast Anticancer Drug Screen. Data for the mlh1 rad18 strain (AID 175); settings: S. cerevisiae mlh1 rad18 strain growth inhibition, active compounds read high; at 50.0 µM unless noted
Outline: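 Genetically defined yeast (DNA repair-deficient) exposed to compounds; growth inhibition determined relative to vehicle.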

Measured: growth inhibition

O=C(CSC(=S)N1CCOCC1)Nc1nc2c(s1)CCCC2
inactive: [1] -15.1% | [2] -32% | [3] -28.2% | [4] 2.6% | [5] -1.65% | [6] -16.3%

O=c1c2ccccc2oc2c(Cl)cc(Cl)cc12
inactive: [1] -0.95% | [2] -0.05% | [3] 9.35% | [4] -10.3% | [5] -6.5% | [6] 0.8%

CCc1nc(N)nc(N)c1-c1ccc(NC2CCCCC2)c([N+](=O)[O-])c1
inactive: [1] 10.3% | [2] 14.2% | [3] 16.1% | [4] 17.9% | [5] -6.05% | [6] 27.1%

NC1CC(c2ccccc2)NC(c2ccccc2)C1 (stereo not given)
inactive: [1] 10.7% | [2] -2.9% | [3] -4.8% | [4] -8.5% | [5] -14.8% | [6] 16.2%

O=C1C=C(C2=CC(=O)c3cccc(O)c3C2=O)C(=O)c2c(O)cccc21
inactive: [1] -32.5% | [2] -13% | [3] -9.9% | [4] -46% | [5] -8.5% | [6] -4.7%

O=c1ccc(-c2ccc(-n3ccnc3)cc2)nn1CCO
inactive: [1] -39.4% | [2] -49.5% | [3] -24.7% | [4] -2.7% | [5] -38% | [6] -10.8%

N=c1ccccn1CC(O)COc1ccc(Cl)cc1 (stereo not given)
inactive: [1] 11.8% | [2] -10.1% | [3] -8.85% | [4] -17.9% | [5] -2.5% | [6] -16.6%

COc1ccc(/C(=N\NC(=S)NN)C(c2ccc(OC)cc2)C2C(=O)Oc3ccccc32)cc1 (stereo not given)
inactive: [1] 13.4% | [2] 5.85% | [3] 38.4% | [4] -9.3% | [5] 12.7% | [6] 2.85%

CC1(C)CCC2=C(O1)C(=O)c1ccccc1C2=O
inactive: [1] 13.8% | [2] -3.45% | [3] 29.6% | [4] 3.35% | [5] 35.8% | [6] 18%

CC(=O)C[N+](C)(C)C
inactive: [1] -12.9% | [2] -17.1% | [3] -14.8% | [4] -7.45% | [5] -20.8% | [6] 12.7%

CS(=O)CCC1C(=O)OC(C(C)(C)C)N1C(=O)c1ccccc1 (stereo not given)
inactive: [1] 8.25% | [2] 3.65% | [3] 4.55% | [4] -12.3% | [5] -0.85% | [6] -0.4%

O=C(CCS(=O)(=O)CCC(=O)c1ccccc1)c1ccccc1
inactive: [1] -12.3% | [2] 11.8% | [3] 2.25% | [4] -6.35% | [5] -4.4% | [6] 3.1%

CC1(C)COC(=S)N1
inactive: [1] -3% and -28.6% | [2] 6.85% and -21.8% | [3] 0.5% and -14.8% | [4] 11.4% and -25.3% | [5] 9.55% and -26.9% | [6] 19.1% and -27.2%

O=C(OC1CCC/C=C\CCCC1)c1ccc(Cl)cc1 (stereo not given)
inactive: [1] 1.45% | [2] -4.35% | [3] -16.4% | [4] -2.1% | [5] -1.5% | [6] 2.45%

Cc1ccc(-c2cc(-c3ccccc3)c(C#N)c(=O)n2C2OC(CO)C(O)C(O)C2O)cc1 (stereo not given)
inactive: [1] -6.55% | [2] -0.3% | [3] 2.25% | [4] 28.1% | [5] 8.65% | [6] 2.95%

CC/C(=N/NC(N)=O)c1ccc(C)cc1
inactive: [1] -11.9% | [2] -11.8% | [3] -10.2% | [4] -21.1% | [5] 2.75% | [6] -8.9%

COC(=O)[C@H](Cc1c[nH]c2ccccc12)NC(=O)OCC1OC(n2cc(C)c(=O)[nH]c2=O)CC1N=[N+]=[N-] (stereo not given in full)
inactive: [1] -0.35% | [2] -20.4% | [3] -3.5% | [4] 9.3% | [5] -13.6% | [6] -79.5%

CCOC(=O)/C(Cc1cc[n+]([O-])cc1)=N/O
inactive: [1] 33.5% | [2] 27.3% | [3] 15.2% | [4] 13.5% | [5] 13.6% | [6] 20.5%

CO[C@H]1C[C@H](n2cc(C)c(=O)[nH]c2=O)O[C@@H]1CO
inactive: [1] -6.55% | [2] -9.75% | [3] -39.9% | [4] -10.7% | [5] -9.3% | [6] -25.8%

CCOC(=O)c1ccc(N)nc1
inactive: [1] -3.75% | [2] -3.3% | [3] 5.35% | [4] -13% | [5] 7.95% | [6] 18.6%
